This is an account of results in PubChem BioAssay (Tox21).

Structures are written as SMILES. Inconclusive results are not listed. Calls of active or inactive are those of the source. Unless noted, calls follow the shape of the full dose curve.

A short description of assay [1]: Nuclear factor erythroid 2-related factor 2/antioxidant responsive element (Nrf2/ARE) small molecule agonists: qHTS cell viability counter screen in human keratinocytes (AID 1919968; active = well fitted curve in the direction sought with a large enough effect in the repeat runs; an effect the other way counts as inactive or inconclusive; also: nearly all actives have a fitted effect of over 55% in size; also: potency is read from the fitted curve at half-maximal effect). The gist of the method: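 After a 5 h attachment period, ARE-reporter keratinocytes were dosed with compounds in DMSO and then cultured 23 h at 37 C. Cell viability came from CellTiter-Fluor signal read after a further 1 h.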

Assay [2] addresses Gonadotropin-releasing hormone receptor (Homo sapiens) (UniProt P30968). Briefly: Human gonadotropin-releasing hormone receptor (GnRHR) small molecule agonists, calcium flux assay in GnRHR-HEK293 cells (AID 1920063). Also: nearly all actives have a fitted effect of over 35% in size. Also: potency is read from the fitted curve at half-maximal effect. The procedure, abridged: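 We seeded human GnRHR-expressing HEK293 cells for 18 hours, loaded them with calcium dye for an hour at 37 C, added test compounds, and recorded fluorescence intensity kinetically for three minutes.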

For assay [3], the target named is KiSS-1 receptor (Homo sapiens) (UniProt Q969F8). Briefly: Human kisspeptin (KISS1R) small molecule agonists, calcium flux assay in KISS1R-HEK293 cells (AID 1920064; active = well fitted curve in the direction sought with a large enough effect in the repeat runs; an effect the other way counts as inactive or inconclusive; also: potency is read from the fitted curve at half-maximal effect). The gist of the method: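 Kinetic calcium assay, 1 s sampling over 3 min at Ex/Em 480/540, in HEK293 cells engineered with human KISS1R; compounds delivered in DMSO after 1 h dye loading.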
Chain of KiSS-1 receptor (Homo sapiens) (Q969F8 whole entry, looked up): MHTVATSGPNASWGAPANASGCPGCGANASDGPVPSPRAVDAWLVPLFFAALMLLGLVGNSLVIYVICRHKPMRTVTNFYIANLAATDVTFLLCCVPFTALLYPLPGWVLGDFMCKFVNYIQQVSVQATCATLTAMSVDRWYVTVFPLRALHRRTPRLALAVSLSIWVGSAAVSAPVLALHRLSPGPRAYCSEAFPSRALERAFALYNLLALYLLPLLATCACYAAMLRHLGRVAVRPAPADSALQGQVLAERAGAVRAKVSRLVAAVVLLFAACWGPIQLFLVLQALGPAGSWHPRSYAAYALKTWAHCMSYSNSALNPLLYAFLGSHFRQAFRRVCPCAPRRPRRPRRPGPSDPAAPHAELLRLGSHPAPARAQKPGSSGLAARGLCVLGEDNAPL
A short description of assay [4]: G protein-coupled receptor (GPCR) small molecule agonists, calcium flux assay: HEK293 wild type cell line counter screen (AID 1920065). Also: potency is read from the fitted curve at half-maximal effect. The gist of the method:
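Calcium-sensitive dye, loaded 1 h at 37 C into cells cultured 18 h, reports compound-evoked calcium release as fluorescence (Ex/Em 480/540), measured over 3 min. Agonist mode; 15-point titrations, triplicate.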

Assay [5] can be described thus: p53 small molecule agonists, cell-based qHTS assay with human liver microsomes (AID 1963577). The procedure, abridged:
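p53RE-bla cells, 4,000/well, compound added after 5 h, with human liver microsomes 0.5 mg/mL and NADPH 0.5 mg/mL final; 16 h at 37 C, then LiveBLAzer 2 h RT, fluorescence.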

The nature of assay [6]: p53 small molecule agonists, cell-based qHTS assay with human liver microsomes: qHTS cell viability counter screen (AID 1963579). Also: nearly all actives have a fitted effect of over 45% in size. Also: potency is read from the fitted curve at half-maximal effect. The gist of the method: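 p53RE-bla cells, 4,000/well, dosed 5 hours after plating, with human liver microsomes (0.5 mg/mL final) plus NADPH (0.5 mg/mL final), 16 hours at 37 C. Viability read as CellTiter-Glo luminescence after 30 min at room temperature.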

The nature of assay [7]: p53 small molecule agonists, cell-based qHTS assay with rat liver microsomes: qHTS cell viability counter screen (AID 1963580). Also: nearly all actives have a fitted effect of over 45% in size. Also: potency is read from the fitted curve at half-maximal effect. The procedure, abridged: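 p53RE-bla HCT-116 cells were exposed 16 h at 37 C to compounds with rat liver microsomes (0.5 mg/mL) and NADPH (0.5 mg/mL). Viability was measured in the same wells as ATP content by CellTiter-Glo luminescence.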
Assay [8] is described as follows: p53 small molecule agonists, cell-based qHTS assay: qHTS cell viability counter screen (AID 1963581). Also: nearly all actives have a fitted effect of over 45% in size. Also: potency is read from the fitted curve at half-maximal effect. The gist of the method: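 Following 5 h attachment, HCT-116 p53RE-bla cells took up compound for 16 h at 37 C; the reporter was read with B/G FRET substrate (2 h RT), and viability then via CellTiter-Glo ATP luminescence.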
Assay [9] can be described thus: p53 small molecule agonists, cell-based qHTS assay (AID 1963582; active = well fitted activation curve with a large enough effect in the signal ratio in the repeat runs, not every such curve was filed as active; the % refers to the signal ratio). The procedure, abridged:
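In this cell-based concentration-response screen, a p53 response element drives beta-lactamase; cells received DMSO-borne compounds after 5 h culture and were incubated a further 16 h before FRET substrate development.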

The target of assay [10] is 5-hydroxytryptamine receptor 2A (Homo sapiens) (UniProt P28223). The assay is described as follows: 5-hydroxytryptamine receptor 2A (HTR2A) small molecule antagonists, cell-based qHTS assay (AID 1963586). Also: nearly all actives have a fitted effect of over 45% in size. The procedure, abridged: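 Antagonist-mode intracellular calcium assay: DOI (4 nM) added after 5 min compound pre-incubation at room temperature to dye-loaded HTR2A-CHO cells. Fluorescence followed for 3 min, sampled every second.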
Chain of 5-hydroxytryptamine receptor 2A (Homo sapiens) (P28223 whole entry, looked up): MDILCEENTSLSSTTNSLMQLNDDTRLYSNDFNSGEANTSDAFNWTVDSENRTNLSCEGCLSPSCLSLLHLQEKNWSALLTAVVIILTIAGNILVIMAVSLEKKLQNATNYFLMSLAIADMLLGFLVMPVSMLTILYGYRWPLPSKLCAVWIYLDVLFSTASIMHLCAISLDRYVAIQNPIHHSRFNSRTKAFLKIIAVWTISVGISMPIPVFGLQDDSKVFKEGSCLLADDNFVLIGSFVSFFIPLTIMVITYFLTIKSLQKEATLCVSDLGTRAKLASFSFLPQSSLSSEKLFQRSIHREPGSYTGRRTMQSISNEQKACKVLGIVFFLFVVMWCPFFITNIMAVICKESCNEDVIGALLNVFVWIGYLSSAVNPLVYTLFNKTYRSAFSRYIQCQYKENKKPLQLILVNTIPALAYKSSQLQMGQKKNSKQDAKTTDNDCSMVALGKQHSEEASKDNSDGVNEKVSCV

The target is the same in assay [11]. The assay is described as follows: 5-hydroxytryptamine receptor 2A (HTR2A) small molecule agonists, cell-based qHTS assay (AID 1963587). Also: nearly all actives have a fitted effect of over 30% in size. The procedure, abridged:
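CHO cells stably expressing human HTR2A, plated 18 h, loaded with calcium dye 1 h at 37 C. Agonist mode: compounds added and intracellular calcium fluorescence recorded kinetically for 2 min at 1 sec intervals.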

For assay [12], the target named is Muscarinic acetylcholine receptor M1 (Homo sapiens) (UniProt P11229). Briefly: Cholinergic receptor muscarinic 1 (CHRM1) small molecule antagonists, cell-based qHTS assay (AID 1963588). Also: nearly all actives have a fitted effect of over 40% in size. The procedure, abridged: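 CHRM1-CHO calcium-flux assay, antagonist mode. Cells were seeded 18 h, dye-loaded 1 h at 37 C and given compound for 5 min at RT, then acetylcholine was added at 50nM. FDSS fluorescence was read 3 min; 15 concentrations, three runs.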
Chain of Muscarinic acetylcholine receptor M1 (Homo sapiens) (P11229 whole entry, looked up): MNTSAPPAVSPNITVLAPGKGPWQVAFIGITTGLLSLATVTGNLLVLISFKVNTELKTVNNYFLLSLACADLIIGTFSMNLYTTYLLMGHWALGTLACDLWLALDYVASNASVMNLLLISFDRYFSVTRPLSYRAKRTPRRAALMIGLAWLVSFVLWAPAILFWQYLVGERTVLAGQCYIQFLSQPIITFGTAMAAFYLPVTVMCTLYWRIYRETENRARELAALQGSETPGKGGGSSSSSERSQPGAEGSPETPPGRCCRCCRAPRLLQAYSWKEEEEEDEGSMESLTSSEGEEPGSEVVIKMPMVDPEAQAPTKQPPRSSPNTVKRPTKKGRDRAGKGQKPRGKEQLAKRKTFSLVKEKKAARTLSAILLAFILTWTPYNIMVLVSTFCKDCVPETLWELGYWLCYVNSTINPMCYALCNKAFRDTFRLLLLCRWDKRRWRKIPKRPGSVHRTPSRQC

For assay [13] the target is unchanged. The assay is described as follows: Cholinergic receptor muscarinic 1 (CHRM1) small molecule agonists, cell-based qHTS assay (AID 1963589). Also: nearly all actives have a fitted effect of over 35% in size. The gist of the method: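 Measures agonist-induced intracellular calcium rise. Stable human CHRM1 CHO line, 1 h dye load at 37 C, compounds from DMSO, kinetic fluorescence read.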
The nature of assay [14]: cAMP Responsive Elements (CRE) small molecule agonists, cell-based qHTS assay (AID 1963590). The gist of the method:
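A CRE-responsive beta-lactamase reporter in HEK 293T cells was used. Treatment ran 3 h at 37 C; detection used LiveBLAzer B/G FRET substrate for 2 h at room temperature.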

Assay [15] can be described thus: cAMP Responsive Elements (CRE) small molecule antagonists, cell-based qHTS assay (AID 1963591; active = well fitted inhibition curve with a large enough effect in the signal ratio in the repeat runs, not every such curve was filed as active; the % refers to the signal ratio). The gist of the method:
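HEK293T cells carrying a CRE-driven beta-lactamase reporter receive compound and NKH477 (0.25 uM final) for 3 h. Fluorescence from LiveBLAzer B/G FRET substrate is read after 2 h at room temperature.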

The target in assay [16] is Beta-2 adrenergic receptor (Homo sapiens) (UniProt P07550). The assay is described as follows: Adrenergic beta2 receptor (ADRB2) small molecule antagonists, cell-based qHTS assay (AID 1963592). Also: nearly all actives have a fitted effect of over 50% in size. Also: potency is read from the fitted curve at half-maximal effect. The procedure, abridged:
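Cells (CHO, stable ADRB2 overexpression) incubated 18-20hr at 37C; compounds added from DMSO; agonist mix (1nM isoproterenol, 100uM IBMX, 25uM Ro-20-1724) added; 0.5hr RT; d2-cAMP and anti-cAMP-cryptate added; 1hr RT; 665/615 nm read.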

The target in assay [17] is D(2) dopamine receptor (Homo sapiens) (UniProt P14416). The assay is described as follows: Dopamine D2 receptor (DRD2) small molecule antagonists, cell-based qHTS assay (AID 1963595; active = well fitted inhibition curve with a large enough effect in the signal ratio in the repeat runs, with a control signal flat; the % refers to the signal ratio; also: potency is read from the fitted curve at half-maximal effect). The procedure, abridged: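 Stable D2 receptor HEK293 line, 24 h after seeding. Compound preincubated 10 min, then quinpirole (12 nM) with forskolin analogue NKH477 (200 nM), 30 min, room temperature. Detection by time-resolved FRET of cAMP.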
Chain of D(2) dopamine receptor (Homo sapiens) (P14416 whole entry, looked up): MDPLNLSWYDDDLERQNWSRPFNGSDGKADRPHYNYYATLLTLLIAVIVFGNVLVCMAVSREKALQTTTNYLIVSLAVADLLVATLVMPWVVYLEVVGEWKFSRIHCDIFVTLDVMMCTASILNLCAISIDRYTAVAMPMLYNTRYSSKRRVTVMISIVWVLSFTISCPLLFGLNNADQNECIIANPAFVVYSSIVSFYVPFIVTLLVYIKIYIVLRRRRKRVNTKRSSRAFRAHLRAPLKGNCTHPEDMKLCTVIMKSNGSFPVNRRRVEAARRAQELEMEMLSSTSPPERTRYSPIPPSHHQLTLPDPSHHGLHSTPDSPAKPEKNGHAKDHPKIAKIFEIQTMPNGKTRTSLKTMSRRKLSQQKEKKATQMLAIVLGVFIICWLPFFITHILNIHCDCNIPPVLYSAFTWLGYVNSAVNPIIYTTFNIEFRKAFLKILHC

The target is the same in assay [18]. Briefly: Dopamine D2 receptor (DRD2) small molecule agonists, cell-based qHTS assay (AID 1963594). Also: nearly all actives have a fitted effect of over 35% in size. Also: potency is read from the fitted curve at half-maximal effect. The gist of the method: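 HEK293 cells stably expressing human DRD2, pre-treated with PDE inhibitor Ro20-1724 (0.1 mM final) and compound 10 min at room temperature, then stimulated with NKH477 (200nM […]) for 30 min. cAMP read by HTRF (665/620 nm).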
Assay [19] in a line: p53 small molecule agonists, cell-based qHTS assay with rat liver microsomes (AID 1963578). The gist of the method: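 p53RE-bla cells, 4,000/well, pre-incubated 5 h, then given compounds plus rat liver microsomes (0.5 mg/mL final) and NADPH (0.5 mg/mL final). Incubation 16 h at 37 C; beta-lactamase reporter read by LiveBLAzer fluorescence after 2 h at room temperature.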
Assay [20] has as its target Beta-2 adrenergic receptor (Homo sapiens) (UniProt P07550). The assay is described as follows: Adrenergic beta2 receptor (ADRB2) small molecule agonists, cell-based qHTS assay (AID 1963593).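 Also: CHO cells stably overexpressing human ADRB2.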 The gist of the method:
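CHO cells stably over-expressing ADRB2 were plated overnight at 37C, then dosed with compounds plus a stimulation mix containing 100uM IBMX and 25uM Ro-20-1724 for 0.5hr at room temperature. cAMP was measured by HTRF competition, 1hr.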

Chain of Beta-2 adrenergic receptor (Homo sapiens) (P07550 whole entry, looked up): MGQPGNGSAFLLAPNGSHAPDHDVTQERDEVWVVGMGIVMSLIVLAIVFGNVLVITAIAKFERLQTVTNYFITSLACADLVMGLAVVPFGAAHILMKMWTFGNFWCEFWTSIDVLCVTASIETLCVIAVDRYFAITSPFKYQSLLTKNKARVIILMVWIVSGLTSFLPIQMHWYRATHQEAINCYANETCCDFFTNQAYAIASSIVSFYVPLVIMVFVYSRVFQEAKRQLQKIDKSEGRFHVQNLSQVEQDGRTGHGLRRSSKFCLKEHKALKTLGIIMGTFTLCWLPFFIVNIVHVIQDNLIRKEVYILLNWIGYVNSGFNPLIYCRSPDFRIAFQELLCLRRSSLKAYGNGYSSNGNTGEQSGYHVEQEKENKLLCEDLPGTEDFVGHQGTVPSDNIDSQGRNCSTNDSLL
Chain of Gonadotropin-releasing hormone receptor (Homo sapiens) (P30968 whole entry, looked up): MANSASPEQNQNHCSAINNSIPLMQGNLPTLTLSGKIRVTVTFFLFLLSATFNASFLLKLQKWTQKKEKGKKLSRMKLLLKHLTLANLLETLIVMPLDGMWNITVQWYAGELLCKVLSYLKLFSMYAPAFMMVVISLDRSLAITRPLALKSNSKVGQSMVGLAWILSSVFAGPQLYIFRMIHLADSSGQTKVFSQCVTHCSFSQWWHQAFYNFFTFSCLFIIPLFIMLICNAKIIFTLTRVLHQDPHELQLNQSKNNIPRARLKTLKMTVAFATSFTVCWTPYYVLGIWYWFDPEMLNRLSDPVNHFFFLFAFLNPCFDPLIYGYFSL

For `CCOc1nc(C(Cl)(Cl)Cl)ns1`, the Potency result in [1], in assay [2], in [3], in assay [4], in assay [5] and in assay [6] was “inactive” in each case. Besides, the Potency entry in [7], in assay [8], in [9], in assay [10], in [11] and in [12] was “inactive” in each case. The Potency result in assay [13], in [14], in [15], in [16] and in [17] was “inactive” each time.
`IC(I)=C(I)I`: the results for the Potency in assay [1], in assay [6] and in assay [17] were 27.3 µM (active), 16.2 µM (active) and 54.5 µM (active), respectively. Besides, the Potency entry in [2], in [3], in [4], in [5], in assay [10] and in assay [11] was “inactive” each time. The Potency entry in assay [12], in assay [13] and in [18] was “inactive” in each case.
For `CC(C)(CCl)C(=O)Cl`, the Potency result in assay [1], in assay [2], in [3], in assay [4], in assay [5] and in assay [19] was “inactive” in each case. Further, the Potency entry in assay [8], in [9], in [10], in assay [11], in assay [12] and in assay [13] was “inactive” each time. The Potency entry in assay [14], in [15], in assay [16], in assay [18] and in assay [17] was “inactive” each time.
For `COc1ccc(/C(=C/C(=O)N2CCOCC2)c2ccc(Cl)cc2)cc1OC`, the Potency entry in [1], in [2], in [3], in assay [4], in assay [19] and in assay [6] was “inactive” each time. The Potency result in assay [7], in assay [9], in [11], in [12], in assay [13] and in assay [16] was “inactive” in each case. Also, the Potency entry in assay [20], in assay [18] and in assay [17] was “inactive” in each case.
Regarding `CN/C(=N\[N+](=O)[O-])NCC1CCOC1` (configuration not stated), the Potency entry in assay [1], in assay [2], in assay [3], in [4], in assay [5] and in assay [6] was “inactive” each time. Further, the Potency entry in [7], in assay [8], in assay [9], in assay [10], in [11] and in assay [13] was “inactive” throughout. The Potency entry in [14], in assay [15], in assay [16], in assay [20] and in assay [18] was “inactive” throughout.
For the compound `Clc1ccc(CSC(Cn2ccnc2)c2ccc(Cl)cc2Cl)cc1` (configuration not stated), in [1], the Potency was 29.8 µM (active). For the same compound, the Potency entry in [2], in [3], in [4], in [5], in assay [19] and in assay [7] was “inactive” each time. In addition, the Potency entry in assay [14], in [16], in assay [20], in assay [18] and in assay [17] was “inactive” in each case.
Regarding `C[C@@H]1CC[C@@]2(OC1)O[C@H]1[C@@H](O)[C@H]3[C@@H]4CC[C@H]5C[C@@H](O[C@@H]6O[C@H](CO)[C@H](O[C@@H]7O[C@H](CO)[C@@H](O)[C@H](O[C@@H]8OC[C@@H](O)[C@H](O)[C@H]8O)[C@H]7O[C@@H]7O[C@H](CO)[C@@H](O)[C@H](O[C@@H]8O[C@H](CO)[C@@H](O)[C@H](O)[C@H]8O)[C@H]7O)[C@H](O)[C@H]6O)[C@H](O)C[C@]5(C)[C@H]4CC[C@]3(C)[C@H]1[C@@H]2C`, the Potency is 8.17 µM (active) in [1]; 0.735 µM (active) in assay [2]; 23.2 µM (active) in assay [3]; 41.3 µM (active) in assay [4]; 13.7 µM (active) in assay [6]; 13.7 µM (active) in [7]. The Potency was 13.7 µM (active) in [8], 64.9 µM (active) in assay [16], 51.5 µM (active) in [18] and 2.3 µM (active) in assay [17]. Also, the Potency entry in [5] and in [15] was “inactive” throughout.
